We go through 58 compounds from PubChem BioAssay AID588689 (Southern Research Specialized Biocontainment Screening …, 2011).

For the experiment, the target named is Genome polyprotein (Dengue virus type 2 (strain 16681-PDK53)) (UniProt P29991). Description: Dengue-2 NS5 methyltransferase inhibitors, primary screen, biochemical, confirmation dose response (AID 588689). As to conditions: Dengue-2 NS5 methyltransferase capping enzyme assay, at 25 µM, stronger effect = higher value.
[1] abbreviates: measured here: pilot screen replicate inhibition.

Hit rate of the full screen: of about 340,000 compounds, about 1,000 (0.29%) were called active. Cut-off read from the data, not from the text of the source: inconclusive = inhibition above about 29% without an active follow-up result; inactive = below that. The list is a sample of the results. Measured potencies and affinities stand elsewhere.

Chain of Genome polyprotein (Dengue virus type 2 (strain 16681-PDK53)) (P29991 whole entry, looked up): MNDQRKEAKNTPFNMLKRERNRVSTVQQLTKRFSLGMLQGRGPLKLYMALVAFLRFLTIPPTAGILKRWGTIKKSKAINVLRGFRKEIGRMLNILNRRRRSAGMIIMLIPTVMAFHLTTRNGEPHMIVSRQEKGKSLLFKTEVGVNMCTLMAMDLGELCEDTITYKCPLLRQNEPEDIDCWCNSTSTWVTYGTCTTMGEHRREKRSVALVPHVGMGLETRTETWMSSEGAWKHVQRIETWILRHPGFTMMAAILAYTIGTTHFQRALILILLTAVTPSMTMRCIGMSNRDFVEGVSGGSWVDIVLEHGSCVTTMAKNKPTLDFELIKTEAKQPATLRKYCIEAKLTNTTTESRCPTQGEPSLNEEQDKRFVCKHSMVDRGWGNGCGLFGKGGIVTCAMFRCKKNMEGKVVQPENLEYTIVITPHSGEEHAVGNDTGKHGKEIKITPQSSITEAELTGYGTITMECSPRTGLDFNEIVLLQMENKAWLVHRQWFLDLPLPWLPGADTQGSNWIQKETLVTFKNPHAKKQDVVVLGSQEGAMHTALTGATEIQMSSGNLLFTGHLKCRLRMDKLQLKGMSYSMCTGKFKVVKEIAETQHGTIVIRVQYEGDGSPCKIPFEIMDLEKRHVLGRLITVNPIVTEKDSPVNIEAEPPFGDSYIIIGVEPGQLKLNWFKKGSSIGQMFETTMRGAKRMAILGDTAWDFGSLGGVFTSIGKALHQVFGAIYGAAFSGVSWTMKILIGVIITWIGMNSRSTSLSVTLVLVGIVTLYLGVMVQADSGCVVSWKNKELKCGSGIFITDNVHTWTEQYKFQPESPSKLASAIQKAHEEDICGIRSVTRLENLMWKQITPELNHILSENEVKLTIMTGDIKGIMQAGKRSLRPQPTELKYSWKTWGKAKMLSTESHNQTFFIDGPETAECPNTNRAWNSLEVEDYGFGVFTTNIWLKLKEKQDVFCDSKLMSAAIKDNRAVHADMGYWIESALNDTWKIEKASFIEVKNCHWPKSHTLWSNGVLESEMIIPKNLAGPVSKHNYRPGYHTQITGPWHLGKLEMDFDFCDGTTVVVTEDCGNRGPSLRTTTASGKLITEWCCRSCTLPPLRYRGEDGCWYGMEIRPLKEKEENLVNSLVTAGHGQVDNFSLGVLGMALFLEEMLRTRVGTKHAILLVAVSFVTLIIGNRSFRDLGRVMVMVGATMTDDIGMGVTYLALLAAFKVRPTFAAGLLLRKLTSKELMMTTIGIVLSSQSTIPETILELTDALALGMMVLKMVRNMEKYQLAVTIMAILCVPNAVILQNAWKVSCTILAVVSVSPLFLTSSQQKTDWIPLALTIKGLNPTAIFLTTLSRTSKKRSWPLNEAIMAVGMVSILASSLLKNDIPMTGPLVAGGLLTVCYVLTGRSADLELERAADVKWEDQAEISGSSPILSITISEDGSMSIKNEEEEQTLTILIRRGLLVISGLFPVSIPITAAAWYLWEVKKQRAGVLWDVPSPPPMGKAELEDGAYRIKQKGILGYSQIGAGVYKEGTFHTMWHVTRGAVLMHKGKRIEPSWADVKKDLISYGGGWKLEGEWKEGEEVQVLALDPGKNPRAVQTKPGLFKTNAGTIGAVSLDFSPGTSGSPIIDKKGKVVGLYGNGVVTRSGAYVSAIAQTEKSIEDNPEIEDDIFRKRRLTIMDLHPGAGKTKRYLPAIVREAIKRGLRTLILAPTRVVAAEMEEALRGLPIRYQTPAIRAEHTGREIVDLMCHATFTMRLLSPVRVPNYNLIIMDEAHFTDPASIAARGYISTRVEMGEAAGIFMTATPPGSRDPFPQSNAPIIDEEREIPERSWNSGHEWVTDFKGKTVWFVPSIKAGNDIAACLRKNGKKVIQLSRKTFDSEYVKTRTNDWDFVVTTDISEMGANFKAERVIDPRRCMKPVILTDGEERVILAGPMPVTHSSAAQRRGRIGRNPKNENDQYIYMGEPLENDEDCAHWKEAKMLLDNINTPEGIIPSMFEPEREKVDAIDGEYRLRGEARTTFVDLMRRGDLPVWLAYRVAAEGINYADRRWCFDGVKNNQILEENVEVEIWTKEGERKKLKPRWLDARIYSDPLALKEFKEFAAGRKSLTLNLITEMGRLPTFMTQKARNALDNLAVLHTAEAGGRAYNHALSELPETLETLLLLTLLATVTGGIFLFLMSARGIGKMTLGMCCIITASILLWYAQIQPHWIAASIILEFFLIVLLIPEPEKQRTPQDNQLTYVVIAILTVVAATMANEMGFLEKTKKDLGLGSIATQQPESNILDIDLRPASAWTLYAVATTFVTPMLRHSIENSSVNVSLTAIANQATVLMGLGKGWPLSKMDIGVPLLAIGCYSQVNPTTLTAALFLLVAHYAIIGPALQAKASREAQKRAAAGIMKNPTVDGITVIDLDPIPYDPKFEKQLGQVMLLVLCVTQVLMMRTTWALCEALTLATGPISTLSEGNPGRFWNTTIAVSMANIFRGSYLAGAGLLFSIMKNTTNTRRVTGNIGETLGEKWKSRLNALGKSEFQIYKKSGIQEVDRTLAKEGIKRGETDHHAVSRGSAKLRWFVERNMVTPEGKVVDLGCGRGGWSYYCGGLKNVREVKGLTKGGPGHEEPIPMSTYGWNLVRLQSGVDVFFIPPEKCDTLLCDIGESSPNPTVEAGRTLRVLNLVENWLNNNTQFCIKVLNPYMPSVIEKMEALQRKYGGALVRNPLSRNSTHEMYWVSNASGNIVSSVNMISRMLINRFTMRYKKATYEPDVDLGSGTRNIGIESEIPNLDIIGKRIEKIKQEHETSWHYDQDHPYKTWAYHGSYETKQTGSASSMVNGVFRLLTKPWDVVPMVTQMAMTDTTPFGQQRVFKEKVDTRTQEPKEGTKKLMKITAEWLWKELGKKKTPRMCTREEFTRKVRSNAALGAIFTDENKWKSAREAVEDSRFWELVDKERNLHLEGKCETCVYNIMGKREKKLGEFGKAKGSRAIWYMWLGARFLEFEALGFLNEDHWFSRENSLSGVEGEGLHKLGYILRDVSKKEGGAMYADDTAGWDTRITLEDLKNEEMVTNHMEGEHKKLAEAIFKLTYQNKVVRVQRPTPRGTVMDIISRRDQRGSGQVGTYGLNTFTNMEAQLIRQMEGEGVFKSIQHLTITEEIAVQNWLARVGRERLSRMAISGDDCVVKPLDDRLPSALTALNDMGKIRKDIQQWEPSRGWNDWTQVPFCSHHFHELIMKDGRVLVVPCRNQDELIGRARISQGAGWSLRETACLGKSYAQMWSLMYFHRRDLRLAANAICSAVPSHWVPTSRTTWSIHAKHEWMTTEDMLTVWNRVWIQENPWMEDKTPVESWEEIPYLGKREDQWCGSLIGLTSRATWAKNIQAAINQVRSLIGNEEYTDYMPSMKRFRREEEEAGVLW

Take `Cc1n[nH]c(C)c1CCCCOc1ccccc1[N+](=O)[O-]`: the inhibition was -3.29% (inactive). In addition, the inhibition under setting [1] was -1.21%.
On to `CSc1nnc(C)c(=O)n1COC(=O)COc1ccccc1F`, for which the inhibition is 9.2% (inactive).
Still for that read-out and setting: the figure for `COc1ccc(CCn2c(C)c(C(C)=O)c3cc(OC(=O)c4ccco4)ccc32)cc1OC` is -1.6% (inactive); for `COc1ccccc1-n1c(CNC(=O)c2ccc(S(=O)(=O)N3CCOCC3)cc2)n[nH]c1=S` it is -4.46% (inactive); for `C=C(C)CN1C(=O)c2ccccc2C1=O` it is 2.04% (inactive).
On the same count and under the same terms, the figure for `CC(=O)N1N=C(c2ccc(C)o2)CC1c1ccc(Br)cc1` (stereo unspecified) is -4.86% (inactive); for `COc1cc2c(cc1OC)C(COc1cccc(C(F)(F)F)c1)NCC2` (stereo unspecified) it is 6.97% (inactive); for `CCCCOc1ccc(C(=O)NCC(=O)NC2CC2)cc1` it is 1.44% (inactive).
The same measure, in the same setting: the figure for `CCOC(=O)c1nc[nH]c1C` is -4.86% (inactive).
With `COc1ccc(S(=O)(=O)/N=C2\C=C(Nc3ccc(O)cc3)C(=O)c3ccccc32)cc1`, the inhibition was 10.3% (inactive).
The same measure, in the same setting: the figure for `Cc1ccc(S(=O)(=O)Nc2ccccc2-c2ccccc2)cc1` is -9.37% (inactive).
Same read-out and setting: the figure for `Cc1ccc(NC2=C/C(=N\S(=O)(=O)c3cccs3)c3ccccc3C2=O)c(C)c1` is 12.8% (inactive).
On the same count and under the same terms, the figure for `CC(C)c1ccc(-c2csc3nc[nH]c(=O)c23)cc1` is -4.66% (inactive); for `CC(=O)OC1(C)C=Cc2ccccc2C1=NS(=O)(=O)c1ccccc1` (stereo unspecified) it is 4% (inactive).
Turning to `Cc1ccc(S(=O)(=O)/N=C2\C=C(NS(=O)(=O)c3ccccc3)C(=O)c3ccccc32)c(C)c1`, the inhibition is 13.1% (inactive).
As to `Cc1ccc(S(=O)(=O)Nc2ccccc2C(N)=O)cc1`, the inhibition is -8.11% (inactive). Besides, the inhibition under setting [1] was -8.21%.
With `CN1C/C(=N\S(=O)(=O)c2ccccc2)N(C)C1=O`, the inhibition is -4.44% (inactive).
Still for that read-out and setting: the figure for `O=[N+]([O-])c1cc(C(F)(F)F)ccc1-n1nnc2ccccc21` is 1.31% (inactive); for `Cc1cc2cc(CNC(=O)Nc3cccc(Cl)c3)ccc2n1C` it is 22.2% (inactive).
On the same count and under the same terms, the figure for `COCCNc1nnc(SCC(=O)NC(=O)c2ccc(Cl)cc2)s1` is 2.89% (inactive); for `COc1ccc(OC)c(NC(=O)c2cccc(N3C(=O)C4C5CCC(C5)C4C3=O)c2)c1` (stereo unspecified) it is -6.74% (inactive); for `CCOC(=O)CCC(NC(=O)CCC(=O)NC(CCC(=O)OCC)C(=O)OCC)C(=O)OCC` (stereo unspecified) it is -7.26% (inactive).
Turning to `O=C(CNC(=O)c1ccccc1F)NCCN1C(=O)S/C(=C\c2ccc3c(c2)OCO3)C1=O`, the inhibition is -1.45% (inactive).
The same measure, in the same setting: the figure for `O=C(c1ccc(CS(=O)c2ccc(F)cc2)o1)N1CCN(C2CCCCC2)CC1` (stereo unspecified) is -10.8% (inactive).
Same read-out and setting: the figure for `Cc1[nH]c(=O)[nH]c(=O)c1CSc1nnc([C@@H](NC(=O)OC(C)(C)C)C(C)C)o1` is 0.56% (inactive); for `C/C(=N\NS(=O)(=O)c1ccc(C(C)(C)C)cc1)c1ccccc1` it is -0.98% (inactive).
The same measure, in the same setting: the figure for `CC(C)(C)c1ccc(S(=O)(=O)Nc2ccccn2)cc1` is 2.21% (inactive).
Turning to `COC(=O)C(C(C)=O)C1=C/C(=N\S(=O)(=O)c2ccc(C)cc2)c2ccccc2C1=O` (stereo unspecified), the inhibition is -8.06% (inactive).
Still for that read-out and setting: the figure for `Cc1ccc(S(=O)(=O)/N=C2\C=C(Nc3ccc(O)cc3)C(=O)c3ccccc32)cc1` is -0.74% (inactive); for `O=C(CCN1C(=O)C2CC=CCC2C1=O)Nc1cccc(S(=O)(=O)N2CCCCC2)c1` (stereo unspecified) it is 0% (inactive); for `NC(=O)CSc1nnc(-c2cccs2)n1-c1ccccc1` it is -6.45% (inactive).
On the same count and under the same terms, the figure for `COCCN(C(=O)COC(=O)CCSc1ccc(F)cc1)c1c(N)n(Cc2ccccc2)c(=O)[nH]c1=O` is -5.13% (inactive); for `COC(=O)C1(C(=O)OC)C(C(=O)c2ccccc2)C1c1ccccc1` (stereo unspecified) it is 5.57% (inactive).
The same measure, in the same setting: the figure for `COc1cc(SC)ccc1C(=O)Nc1cccc(S(=O)(=O)NC2=NCCCCC2)c1` is -1.45% (inactive); for `COCCNC(=O)Nc1ccc2nc(-c3cccs3)c(-c3cccs3)nc2c1` it is -17.7% (inactive).
On to `CCCNC(=O)c1ccc2nc(-c3ccccc3)c(-c3ccccc3)nc2c1`, for which the inhibition is -0.8% (inactive).
For the compound `O=C(Nc1cccc(C(F)(F)F)c1)c1ccc2nc(-c3ccco3)c(-c3ccco3)nc2c1`, the inhibition was 21.6% (inactive).
Still for that read-out and setting: the figure for `CCc1nc2ccc(C(=O)NCCc3ccco3)cc2nc1CC` is -11.5% (inactive).
On the same count and under the same terms, the figure for `O=C(Nc1ccc(N2CCOCC2)cc1)c1ccc2nc(-c3ccco3)c(-c3ccco3)nc2c1` is 3.24% (inactive); for `O=C(Nc1ccc(N2CCOCC2)cc1)Nc1ccc2nc(-c3ccco3)c(-c3ccco3)nc2c1` it is 13.6% (inactive).
Consider `COc1ccc2nc3c(nc2c1)CCCC3`, for which the inhibition is -8.49% (inactive).
Turning to `COc1ccc2nc3ccccc3nc2c1`, the inhibition is 18.8% (inactive).
Take `Cc1ccccc1NC(=O)Cc1cccs1`: the inhibition is -7.91% (inactive). Moreover, under setting [1], the inhibition was -5.49%.
`COc1cc2c(cc1OC)CC(C(=O)NCc1ccccc1)NC2` (stereo unspecified): the inhibition was -4.57% (inactive).
Still for that read-out and setting: the figure for `O=C(C1CCCN(S(=O)(=O)c2ccccc2)C1)N1CCN(c2ccccc2)CC1` (stereo unspecified) is -6.74% (inactive).
On the same count and under the same terms, the figure for `CCN(CC)C(=O)C1CCCN(C(=O)Nc2ccccc2)C1` (stereo unspecified) is -0.8% (inactive); for `CN(/N=C/c1ccc2c(c1)OCO2)c1ccccc1` it is -8.15% (inactive).
For the compound `COc1cccc(-c2ncc3ccccc3c2COC(=O)c2cccs2)c1`, the inhibition was -7.94% (inactive).
Same read-out and setting: the figure for `O=C(c1ccco1)N1CCN(S(=O)(=O)c2cccc(C(F)(F)F)c2)CC1` is 0% (inactive).
On the same count and under the same terms, the figure for `CCc1nc2ccc(C(=O)NCc3ccco3)cc2nc1CC` is -6.11% (inactive); for `O=C(c1ccccc1)c1ccc2nc(-c3ccco3)c(-c3ccco3)nc2c1` it is 51.1% (inactive); for `O=C(NCCc1ccccc1)c1ccc2nccnc2c1` it is 0% (inactive).
The same measure, in the same setting: the figure for `O=C(O)c1ccc2nc(-c3ccccc3)c(-c3ccccc3)nc2c1` is -2.57% (inactive); for `O=C(c1ccc2nc(-c3ccco3)c(-c3ccco3)nc2c1)N1CCN(c2ccccc2)CC1` it is 0% (inactive).
Consider `COc1ccc(-c2nc3ccc(C(=O)NCCCN4CCOCC4)cc3nc2-c2ccc(OC)cc2)cc1`, for which the inhibition is -9.54% (inactive).
On the same count and under the same terms, the figure for `O=C(Nc1ccccc1)c1ccc2nc(-c3ccco3)c(-c3ccco3)nc2c1` is 44.6% (inactive); for `Cc1nc2ccc(C(=O)O)cc2nc1C` it is -2.96% (inactive).
On the same count and under the same terms, the figure for `Cc1ccc(NC2CCCN(C(=O)c3cn4cc(Cl)ccc4n3)C2)cc1C` (stereo unspecified) is 3.88% (inactive).
